The list is not random: actives were taken first. Their share in the collection is about 5.7%.
Nrf2 block = blocks Nrf2 signaling | Potency, µM (highest dose often 46 µM), for the others: top-dose activity change, negative = inhibition, usual class: inhibitors | 360,000 compounds, 2.1% hits | A549 ARE-Fluc reporter, luciferase luminescence, 18-24 h | AID 504444; also: potency is read from the fitted curve at half-maximal effect; nearly all actives have a fitted effect of over 60% in size
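Nrf2 activity is the BugLite luminescence, read 15 min after reagent at room temperature, following CellTiter-Fluor cytotoxicity readout (30 min, 37C). Compound titrations were applied for 18-24 h to 5000 A549 ARE_Fluc cells/well in 5% FBS OPTI-MEM.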
KB-3-1 cytotox = KB-3-1 parental cell cytotoxicity. Potency, µM (titrated, usually from 46.1 µM), hits mostly cytotoxic. KB-3-1 viability, CellTiter-Glo ATP luminescence, 72 h. 400,000 compounds, 1.4% hits; also: potency is read from the fitted curve at half-maximal effect; nearly all actives have a fitted effect of over 60% in size
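KB-3-1 parental drug-naive adenocarcinoma cells in DMEM/10% FBS, incubated 72 h at 37 C with pin-transferred compounds across a concentration series. Viability by CellTiter-Glo luminescence; concentration-response curves fitted after normalization.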
A549 tox = counter-screen for Nrf2 inhibitors: cytotoxicity in A549 cells. A549 ARE-Fluc cells, CellTiter-Fluor viability, 18-24 h. Potency, µM (titrated, usually from 46 µM), without a hit: at the highest dose activity change, negative = cytotoxicity, hits mostly inhibitors. 390,000 compounds, 0.16% hits. AID 504648; also: potency is read from the fitted curve at half-maximal effect
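A549 ARE_Fluc cells in 5% FBS OPTI-MEM were exposed to compounds in concentration-response for 18-24 h at 37 deg C. Viability was read by CellTiter-Fluor fluorescence (Ex 405/Em 525) after 30 min, before the luciferase read.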
KB-V1 MDR tox = kills drug-selected multidrug resistant KB-V1 cells; 400,000 compounds, 3.4% hits; AID 1347076; Potency, µM (titrated, usually from 46.1 µM), usual class: cytotoxic; KB-V1 MDR cells viability, CellTiter-Glo, 72 h; also: potency is read from the fitted curve at half-maximal effect; nearly all actives have a fitted effect of over 60% in size
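qHTS viability screen in drug-selected KB-V1 MDR cells: 72 h compound treatment at 37 degrees C, ATP luminescence end point.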
Giardia killer = Giardia lamblia killing; AID 540267; Giardia lamblia trophozoite viability; 340,000 compounds, 0.15% hits; activity change, % at 7.66 µM, hits read low; in the data active = activity change below about -80%; inconclusive = between about -30% and that limit;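 also: parasites exposed to compound for two days anaerobically before the ATP read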
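Media and compound were dispensed first, then trophozoites at 100 cells/well; plates sat 48 hrs at 37 deg C without oxygen before ATP luminescence reagent was added and read after 15-30 min at room temperature.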
PI4K2A block = blocks human PI4K2A kinase activity; 420,000 compounds, 0.13% hits; purified PI4K2A, ADP-Glo luminescence, 1 h; active compounds read low; Q9BTU6; activity change, negative = inhibition, % at 76.9 µM; in the data active = activity change below about -50%; inconclusive = mostly about -30% to -49%;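 also: -100% = wells without enzyme as full effect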
Target sequence (Q9BTU6 whole entry, looked up): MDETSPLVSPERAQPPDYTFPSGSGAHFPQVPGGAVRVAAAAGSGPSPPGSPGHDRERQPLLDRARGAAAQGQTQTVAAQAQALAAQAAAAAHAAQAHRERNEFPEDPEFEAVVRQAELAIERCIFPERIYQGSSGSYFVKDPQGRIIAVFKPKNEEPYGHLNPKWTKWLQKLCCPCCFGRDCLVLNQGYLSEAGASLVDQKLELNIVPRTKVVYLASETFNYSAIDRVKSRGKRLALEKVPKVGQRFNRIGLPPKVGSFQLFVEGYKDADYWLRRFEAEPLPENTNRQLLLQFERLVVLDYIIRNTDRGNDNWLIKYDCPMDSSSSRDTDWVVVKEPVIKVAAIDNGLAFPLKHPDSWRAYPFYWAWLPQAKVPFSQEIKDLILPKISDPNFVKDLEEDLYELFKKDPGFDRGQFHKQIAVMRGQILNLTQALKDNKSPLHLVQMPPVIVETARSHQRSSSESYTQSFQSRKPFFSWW
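PI4K2A activity was measured by ADP-Glo luminescence: enzyme (4 ug/mL stock) and phosphatidylinositol (1.2 mM stock) in Tris pH 7.5/MgCl2/EGTA/Triton X-100 buffer were reacted with ATP (300 microM stock) for one hour at ambient temperature.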
* marks the source's active call; other numbers are inactive results; i = inactive; ? = inconclusive; · = not tested or not shown; ! = not confirmed by another sample; [ ] = another dose, or the depositor's remark. Unless noted, calls follow the shape of the dose curve; as a rule, active = well fitted curve in the direction sought with a large enough effect; inconclusive = small, poorly fitted or top-dose-only effect, or another doubt; inactive = no such curve, though single readings can be large; an effect the other way counts as inactive or inconclusive. Unless noted, % is scaled to controls: 0 for no effect and ±100 for the full control effect.

SMILES	Nrf2 block	KB-3-1 cytotox	A549 tox	KB-V1 MDR tox	Giardia killer	PI4K2A block
Cc1cc(Nc2cccc(C(F)(F)F)c2)nc2ccc(NC(=O)c3cccnc3)cc12	20.6µM*	?	?	?	·	-1.2
CSCC[C@H](NC(=O)OC(C)(C)C)c1nnc(SCc2ccc(F)cc2)o1	25.9µM*	i	-9.9%	20.6µM*	17.9	0.9
Cc1cccc(NC(=O)CSc2nccn2Cc2ccc(F)cc2)c1C	·	·	-1.0%	·	·	4.0
Cc1ccc(-c2nc(NC(=O)c3nn(C)cc3[N+](=O)[O-])sc2C)cc1C	25.9µM*	?	-21.2%	14.6µM*	?	-2.2
CC(C)c1ccc(NC(=O)c2csnn2)cc1	21.7%	?	-3.2%	i	-14.6	1.6
COc1ccc(NC(=O)CN2CCCN(Cc3ccc(Cl)cc3)S2(=O)=O)cc1Cl	-9.9%[9.27 µM]	i	-10.2%	i	·	-0.5
CSc1ccc(C2C(C#N)=C(N)Oc3cc4c(cc32)OCO4)cc1 (centres undefined)	?	i	-0.2%[1.84 µM]	4.61µM*	19.9	-4.9
Cc1ccc2nc(-c3cccc(Cl)c3)c(Cc3ccccc3)n2c1	·	i	·	20.6µM*	·	-0.3
Cc1[nH]n(-c2ccccc2)c(=O)c1C(c1cc(Cl)ccc1O)c1c(C)[nH]n(-c2ccccc2)c1=O	-2.7%	·	1.9%	·	·	-51.0*
CC(C)[C@H](NC(=O)OC(C)(C)C)c1nnc(SCc2cccc(F)c2)o1	-10.8%	i	-3.0%	13µM*	7.3	-0.3
Cc1cccc(/C=C/C(=O)c2cc(Br)ccc(=O)c2O)c1	?	?	?	?	11.0	-15.5
Nc1nc(NCc2ccc(Cl)c(Cl)c2)c2[nH]cnc2n1	5.9%	i	5.8%	i	-15.9	·
Cc1ccc(CNC(=O)CCC(=O)N2CC3CCCN3c3ccccc32)cc1 (centres undefined)	?	i	17.5%	?	·	0.5
Cc1cc(S(=O)(=O)NC2CCCCC2)ccc1OCC(=O)NCc1ccccn1	·	i	12.5%	18.4µM*	-0.1	-8.5
O=c1c2cc(NC(=S)NCCCN3CCC(Cc4ccccc4)CC3)ccc2nc2n1CCCCC2	-26.9%	23.1µM*	-16.1%	?	1.1	14.6
Clc1ccc(-n2c(Cc3cccs3)nnc2SC/C=C/c2ccccc2)cc1	·	·	·	·	·	-0.5
COc1ccc2[nH]c3c(c2c1)CCNC3=O	-9.4%	?	-2.1%	?	?	-3.4
CCOC(=O)[C@@]12CCCC=C1N(CCc1ccc(Cl)cc1)C(=O)[C@H]2CC(=O)NCC1CCCCC1	·	·	·	·	·	-5.1
O=C(Nc1ccc2c(c1)OCO2)O[C@@H]1CC[C@@]23CCCN2C(=O)CCC[C@H]3C1	·	·	·	·	·	0.6
COC(=O)[C@]12C[C@H](CC(=O)NCc3cccs3)C(=O)N(Cc3ccc(Cl)cc3Cl)C1=C[C@H](C(C)(C)C)O[C@@H]2C	·	·	·	·	·	-2.1
O=C(/C=C/c1ccc([N+](=O)[O-])s1)N1CCCCC1	-1.9%	14.6µM*	-5.5%	?	-82.0*	6.2
CCC(Sc1nc2sc(C(=O)OC)c(C)c2c(=O)n1N)C(=O)N(CC)CC (centres undefined)	-13.3%	i	1.5%	3.66µM*	11.4	1.5
COc1cccc(Cn2cc(COC(=O)N(C)Cc3ccccc3)nn2)c1	·	·	·	·	·	1.2
Cc1ccc(C(=O)Nc2c(C)nc3ccccn3c2=O)cc1	·	·	2.7%	·	·	-3.9
O=C(NN=Cc1cc(Cl)ccc1[N+](=O)[O-])c1ccco1	22.1%	i	0.3%	14.6µM*	-8.0	0.2
SMILES	Nrf2 block	KB-3-1 cytotox	A549 tox	KB-V1 MDR tox	Giardia killer	PI4K2A block
Oc1ccc(/C=N/Nc2nccnc2Cl)c(O)c1	?	i	-12.8%	?	4.1	-67.0*
CCOc1ccc(-n2c(SCC(=O)Nc3ccc(S(=O)(=O)Nc4cc(C)nc(C)n4)cc3)nnc2-c2ccco2)cc1	·	·	·	·	·	1.0
CC1=NN(c2ccccc2)C(=O)/C1=C/c1ccc(Cl)cc1	-19.5%	i	0.0%	i	2.8	?
Cc1ccc(NC(=O)C(=O)NCC(c2cccnc2)N2CCOCC2)cc1C (centres undefined)	?	i	?	i	·	-0.2
COC(=O)[C@]12C[C@H](CC(=O)NCc3ccc(OC)c(OC)c3)C(=O)N(Cc3cccc4ccccc34)C1=C[C@H](C(C)(C)C)O[C@@H]2C	·	·	·	·	·	2.1
COc1ccc(N2CCN(C3CCCN(S(=O)(=O)c4ccc(C)cc4C)C3)CC2)cc1 (centres undefined)	?	25.9µM*	-8.7%	i	3.6	-2.0
O=S(=O)(Nc1cccc2ccccc12)c1cccc2ccccc12	18.4µM*	·	-24.1%	·	3.2	·
CCC(Sc1nc2sc(C(=O)OC)c(C)c2c(=O)n1N)C(=O)NCC1CCCO1 (centres undefined)	-3.5%	i	1.3%	16.4µM*	-26.0	2.7
COc1ccccc1CNC(=O)COc1cc2c(c3oc(=O)cc(C)c13)CCC(C)(C)O2	?	i	-9.2%	16.4µM*	0.5	2.1
COc1ccc(C2C(C(=O)N3CCC(C)CC3)CC(=O)N2c2ccc(OC)cc2)cc1 (centres undefined)	·	·	·	·	·	-5.3
CCCCCCCOc1ccc(CC(=O)NO)cc1	·	i	·	i	·	·
Cc1sc2ncnc(N3CCC(C(=O)NNC(=O)COc4ccccc4Cl)CC3)c2c1C	?	i	0.0%	?	1.5	-4.2
COc1ccc(-n2nc3c(c2NC(=O)c2c(-c4ccccc4Cl)noc2C)CS(=O)(=O)C3)cc1	15.3%	i	?	9.2µM*	5.1	-6.2
C(=C\c1c[nH]c2ccccc12)/c1ccc2ccccc2n1	·	i	·	i	·	·
CSCC[C@H](NC(=O)OC(C)(C)C)c1nnc(SCc2ccccc2)o1	·	?	-1.4%	9.2µM*	4.0	7.5
COc1ccc(C)c2sc(N(Cc3cccnc3)C(=O)CCc3ccccc3)nc12	·	i	-3.8%	i	·	-1.9
CCCOc1ccc(NCC(=O)Nc2ccc(C)cc2C)cc1	1.5%	i	-1.1%	?	9.8	10.8
CCOc1ccc(C(=O)Nc2c(C(=O)Nc3ccccc3OC)oc3ccccc23)cc1OCC	10.0%	i	8.8%	i	·	-1.7
COc1ccc(C(=O)NC(=S)N2CCN(c3ccccc3O)CC2)cc1	12.1%	i	?	20.6µM*	5.5	-5.4
CCOC(=O)c1c(C)[nH]c(C(=O)OCc2ccccc2)c1C	?	i	1.4%	i	-1.3	6.0
CCOC(=O)c1cnc(SC)nc1Nc1cccc(F)c1	·	i	13.9%	14.6µM*	5.2	2.1

Screening results from PubChem BioAssay.
